Measurements taken from PubChem BioAssay (NCI).
Compounds without any hit were thinned out: in the full panel of roughly 83,000, 20% have a hit.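 The endpoint reported here, percent growth, reads 100 for growth as untreated, 0 for no net growth and -100 for all cells dead.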 Values without a mark were called inactive. Active and inactive are the calls of the source. The calls were made as follows: active = growth percent below 10; inactive = the rest.

How the values were obtained:
Assay in all cases: NCI-60 one-dose screen, 48 h (100 = growth as untreated, 0 = no growth, -100 = all killed)
Conditions in all cases: 10 µM unless noted
[1] = test system: BT-549 breast
[2] = test system: MDA-MB-435 melanoma
[3] = test system: SW-620 colon
[4] = test system: MCF7 breast
[5] = test system: HCT-116 colon
[6] = test system: HCC-2998 colon
[7] = test system: KM12 colon

Compound	growth [1]	growth [2]	growth [3]	growth [4]	growth [5]	growth [6]	growth [7]
C#C[C@@]1(O)[C@@H](CO)O[C@@H](n2ccc3c(N)ncnc32)[C@@H]1O	-8.06% (active)	-28.9% (active)	1.33% (active)	3.61% (active)	5.2% (active)	-44.2% (active)	0.307% (active)
Nc1ccccc1NC(=O)c1ccc(CSc2nc(N3CCOCC3)c3cccn3n2)cc1	15.3%	-21.2% (active)	9.25% (active)	10.3%	6.78% (active)	17.6%	16.6%
CCCn1cc(/C=N\N=C2\C(=O)Nc3ccc(C)cc32)c2ccccc21	63.5%	-26.6% (active)	36.7%	8.92% (active)	39.9%	47%	59.9%
CC1=C/C(=N\N=C2/C=C(C)CC(C)(C)C2)CC(C)(C)C1	112%	108%	106%	102%	98.1%	94.5%	107%
Cc1nc2sc(C(=O)Nc3cccc(Cl)c3C)c(N)c2cc1C(C)O (configuration not stated)	51.3%	1.51% (active)	38.5%	16.6%	13.9%	30.4%	19.1%
O=C1C(Cl)=C(Nc2ccc3c(c2NC2=C(Cl)C(=O)c4ccccc4C2=O)C(=O)c2ccccc2C3=O)C(=O)c2ccccc21	42.3%	-64.7% (active)	24.7%	-7.63% (active)	2.25% (active)	67%	39%
Cc1cccc(NC(=O)c2sc3nc4c(cc3c2N)CN(Cc2ccccc2)CC4)c1C	54%	-25.2% (active)	24.3%	22.4%	29.2%	55.8%	25.7%
COc1ccc2[nH]c(-c3ccccc3)c(C=C(C#N)C#N)c2c1	4.38% (active)	-55.1% (active)	25.1%	17.1%	23.5%	49.3%	18.6%
Cc1cc(C)c(NC(=O)c2sc3nc4c(cc3c2N)CCCCCC4)c(C)c1	53.6%	4.56% (active)	36.2%	24.3%	57.3%	84.7%	49%
CCCCOc1nc2ccc(C)cc2cc1/C=C/C(=O)/C=C/c1ccc2c(c1)OCO2	75.9%	35.8%	99.5%	37.8%	10.5%	106%	87.3%
CC(=O)[C@@H]1CC[C@]2(C(=O)O)CC[C@]3(C)[C@H](CC[C@@H]4[C@@]5(C)Cc6c([nH]c7ccccc67)C(C)(C)[C@@H]5CC[C@]43C)[C@@H]12	71.9%	81.2%	54.5%	38.6%	43.5%	80.5%	42.2%
O=C1CC23OC(C(O)c4ccccc4N12)C1C(c2ccccc2)=NOC13 (configuration not stated)	24.6%	-28% (active)	29.2%	26.4%	21.3%	85.2%	28.9%
N#Cc1ccc(N2Cc3cc(Cl)ccc3OC3=C2C(=O)N(Cc2ccccc2)C3=O)cc1	-50.5% (active)	-42.5% (active)	-75.8% (active)	-1.6% (active)	-82.7% (active)	40.4%	61.4%
COc1ccc([C@H]2[C@@H](F)C(=O)N2c2cc(OC)c(OC)c(OC)c2)cc1F	15.3%	0.354% (active)	28.7%	12.8%	5.59% (active)	32.9%	10.7%
CC(C)(C#N)c1cc(F)cc(C(=O)Nc2cc(Nc3ncccc3-c3ncnc4nc[nH]c34)ccc2F)c1	39.7%	48%	28.7%	58.1%	19.2%	27.3%	36%
CCc1ccc(OCc2ccccc2C(=O)Nc2ccc3nc(C)cc(N)c3c2)cc1	-91.9% (active)	-91.2% (active)	-64.3% (active)	-70.2% (active)	-99.3% (active)	-76.8% (active)	-78.9% (active)
